# Assay results from PubChem BioAssay.
# Values joined by “and” are separate entries in the source; they are usually repeats but may differ in a detail not shown here. Equal values may be shown once. Results filed as inconclusive are left out. Active and inactive are the calls of the source.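 How the source made its calls, unless noted: active means normalized viability below 100% at a tested concentration; inactive means the rest.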
# Key:
# [1] = test system: Aerobactin synthetase IucA (Klebsiella pneumoniae); experiment: inhibition of K. pneumoniae IucA enzyme – biochemical, Tocris library, absorbance (AID 1345561; call rule not given here;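 further: 100% = enzyme without compound and 0% = no enzyme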); details: purified IucA enzyme assay, absorbance (OD) read-out; stronger effect = lower value;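 tested at 8 µM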
# [2] = viability loss with induced miR-34 in A549 – imaging, A549 dox-inducible miR-34, nuclei and caspase counts, primary screen (AID 1347080;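 active means compounds whose cell count with miR-34 switched on is under 0.7 times the count with it off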); details: A549 miR-34 inducible, Hoechst nuclei count, 48 h
# [3] = galactose survival enhancers in mitochondrial complex I cybrids – cell-based, galactose medium, ATP luminescence, primary screen (AID 1645843;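 active means z-score of at least 1.8 in each of two replicates, scored against plate mean and spread of sample wells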;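 further: positive z means more ATP and so rescue of galactose-driven cybrid death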); details: complex I mutant cybrid cells, 72 h, stronger effect = higher value
# [4] = P. berghei load reduction in hepatocytes – cell-based, HepG2, luciferase luminescence, HepG2 viability, primary screen (AID 624349; in the data active means parasite load remaining mostly below about 12%, no sharp cut-off; inactive means mostly above about 10%;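 further: 100% = mean of DMSO negative control wells on the same plate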); details: P. berghei liver stage in HepG2, luciferase luminescence, concentration not given here; parasite load remaining: stronger effect = lower value; viability: measured here: HepG2 viability without parasites
# [5] = growth inhibition of DIPG cells – cell-based, MIPE5.0 library, qHTS (AID 1347068; cut-off not given, nearly all actives have IC50 up to about 30 µM;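 on IC50: cells exposed to compound for 48 hours before viability readout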); details: SU-DIPG-XXV viability
# [6] = MELAS cybrid and Rieske KO viability enhancers – cell-based, MELAS cybrids, Rieske KO mouse fibroblasts, CellTiter-Glo, primary screen (AID 1508586;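 active means mean z-score across replicates of 1.96 or higher in either the MELAS or the Rieske mutant cell line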;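 further: z relative to plate mean and SD of compound and empty wells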); details: low glucose
# [7] = compounds altering circadian rhythm period length – cell-based, LOPAC library, luminescence reporter (AID 2774; call rule not given here;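 further: values are relative to mean of DMSO wells on each plate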); details: circadian reporter cells, at 7 µM, actives lie on both sides
# [8] = compounds altering viability of human ES cells (AID 493140; call rule not given here;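 further: cells exposed to compounds for four days before counting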); details: human embryonic stem cell survival screen; stronger effect = higher value
# [9] = test system: Hepatitis C virus NS3 helicase; experiment: blockers of NS3h binding to ssDNA – biochemical, fluorescence polarization, LOPAC1280 library, primary screen (AID 687035; in the data active means inhibition above about 37%); details: Purified HCV NS3 helicase, Cy5-dT15 ssDNA binding fluorescence polarization; stronger effect = higher value; concentration not given here
# [10] = compounds altering Cy5-DNA-NS3h complex signal – biochemical, LOPAC1280, artefact control for HCV NS3 helicase inhibitor project (AID 687037; call rule not given here); details: Cy5-DNA-NS3h complex fluorescence interference counterscreen
# [11] = chitosan synthesis blockers in C. neoformans – flow cytometry, Cibacron Brilliant Red staining (AID 1347148; call rule not given here;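 further: compound exposure lasted three days at 37 degrees C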); details: Cryptococcus neoformans chitosan, stronger effect = lower value; at 10 µM unless noted
# [12] = blockers of cellular phospholipid synthesis – cell-based, LOPAC library, screen 4, primary screen (AID 1347384; call rule not given here); details: animal cells, phospholipid biosynthesis inhibition screen; at 10 µM
# [13] = compounds altering HSF1 focus formation in cells – imaging, Selleck Cancer Library (AID 1347162; in the data active means plate-normalised HSF1 focus index below about 0.46); details: human cells, HSF1 nuclear foci imaging, at 10 µM; SSMD: measured here: HSF1 foci SSMD mean; cell count: measured here: cell number; plate-normalised HSF1 focus index: stronger effect = lower value
# [14] = drug combination growth inhibition, ovarian cancer – cell-based, oncology-focused library, rucaparib conditional, profiling panel (AID 1508598); details: patient-derived ovarian cancer cells, CellTiter-Glo viability, 144 h, stronger effect = lower value
# [15] = stronger effect = lower value, cell number ratio, induced over uninduced
# [16] = measured here: relative caspase fold change +Dox/-Dox
# [17] = measured here: total cells with miR-34 induction, stronger effect = lower value
# [18] = measured here: total cells without miR-34 induction
# [19] = MELAS cybrid survival, CellTiter-Glo 48 h, stronger effect = higher value
# [20] = Rieske KO mouse fibroblast survival, CellTiter-Glo 72 h
smiles,measurement,setting,value
FC(F)(F)c1ccc(/C=C/c2nc(COc3ccc(CCCCn4ccnn4)cc3)co2)cc1,remaining activity,[1],112% (inactive)
same,fold change,[2]; [15],1.08 (inactive)
same,fold change,[2]; [16],2.06
same,cell count,[2]; [17],4070
same,cell count,[2]; [18],3770
same,z-score,[3],-0.935 (inactive)
O=C(c1ccc(Nc2nccc(-c3cc4ccccc4s3)n2)cc1)N1CCC(N2CCCC2)CC1,parasite load remaining,[4],27.7% (inactive)
same,viability,[4],86.2%
same,remaining activity,[1],98.9% (inactive)
same,IC50,[5],9.34 µM (active)
same,fold change,[2]; [15],1.04 (inactive) and 1.02 (inactive)
same,fold change,[2]; [16],0.636 and 0.577
same,cell count,[2]; [17],3590 and 394
same,cell count,[2]; [18],3460 and 385
same,z-score,[6]; [19],-0.0984 (inactive)
same,z-score,[6]; [20],0.125
same,z-score,[3],-0.705 (inactive)
O=Nc1c(-c2c(O)[nH]c3ccccc23)[nH]c2ccccc12,period change,[7],-0.845 h (active)
same,survival,[8],71.6 (inactive)
same,parasite load remaining,[4],33.5% (inactive)
same,viability,[4],168%
same,inhibition,[9],0% (inactive)
same,fluorescence ratio (interference),[10],1 (inactive)
same,remaining activity,[1],116% (inactive)
same,fold change,[2]; [15],1.02 (inactive) and 0.941 (inactive) and 1.27 (inactive)
same,fold change,[2]; [16],0.96 and 0.857 and 0.731
same,cell count,[2]; [17],1220 and 814 and 1460
same,cell count,[2]; [18],1200 and 866 and 1140
same,fold fluorescence,[11],9.39 [at 180.3 µM] (inactive)
same,outcome,[12],active
same,z-score,[3],-1.48 (inactive) and -0.805 (inactive)
Clc1ccc(-c2nc3sccn3c2/C=N/OCc2ccc(Cl)c(Cl)c2)cc1,remaining activity,[1],112% (inactive)
same,outcome,[5],inactive
same,fold change,[2]; [15],0.906 (inactive) and 0.897 (inactive)
same,fold change,[2]; [16],1.07 and 1.53
same,cell count,[2]; [17],4600 and 7870
same,cell count,[2]; [18],5080 and 8770
same,fold fluorescence,[11],3.64 [at 114.5 µM] (inactive)
same,z-score,[3],0.06 (inactive)
Nc1nccc(-c2ccc3noc(-c4ccc(Cl)cc4)c3c2)n1,parasite load remaining,[4],22.2% (inactive)
same,viability,[4],88.2%
same,remaining activity,[1],127% (inactive)
same,fold change,[2]; [15],0.777 (inactive)
same,fold change,[2]; [16],2.19
same,cell count,[2]; [17],3770
same,cell count,[2]; [18],4860
same,SSMD,[13],3.12
same,cell count,[13],7060
same,plate-normalised HSF1 focus index,[13],1.19 (inactive)
same,z-score,[3],-0.05 (inactive)
CN(CCOc1ccc(-c2ccc3c(c2)OCO3)cc1C(C)(C)C)CC(=O)O,remaining activity,[1],102% (inactive)
same,outcome,[5],inactive
same,fold change,[2]; [15],0.865 (inactive)
same,fold change,[2]; [16],1.03
same,cell count,[2]; [17],7520
same,cell count,[2]; [18],8690
same,z-score,[3],-0.035 (inactive)
COc1cc(SC)ccc1C(=O)N1CCC(Cc2ccccc2)CC1,parasite load remaining,[4],38.9% (inactive)
same,viability,[4],67%
same,inhibition,[9],1% (inactive)
same,fluorescence ratio (interference),[10],1 (inactive)
same,remaining activity,[1],78.3% (inactive)
same,outcome,[5],inactive
same,fold change,[2]; [15],1.03 (inactive) and 0.864 (inactive)
same,fold change,[2]; [16],0.962 and 1.6
same,cell count,[2]; [17],7280 and 6350
same,cell count,[2]; [18],7040 and 7350
same,outcome,[12],inactive
same,z-score,[3],-0.91 (inactive) and -0.635 (inactive)
N#C/C(=C\c1ccc(O)c(O)c1)C(=O)NCc1ccccc1,period change,[7],0.01 h (inactive)
same,survival,[8],133 (inactive)
same,parasite load remaining,[4],29.1% (inactive)
same,viability,[4],65.5%
same,inhibition,[9],0% (inactive)
same,fluorescence ratio (interference),[10],1 (inactive)
same,remaining activity,[1],113% (inactive)
same,outcome,[5],inactive
same,fold change,[2]; [15],1.1 (inactive) and 0.928 (inactive)
same,fold change,[2]; [16],1.17 and 1.42
same,cell count,[2]; [17],2450 and 8410
same,cell count,[2]; [18],2230 and 9060
same,fold fluorescence,[11],6.89 [at 169.9 µM] (inactive)
same,z-score,[3],-0.425 (inactive)
COc1cc2c(cc1O)CC[C@@H]1[C@@H]2CC[C@]2(C)[C@@H](O)CC[C@@H]12,period change,[7],-1.4 h (active)
same,inhibition,[9],-1% (inactive)
same,fluorescence ratio (interference),[10],1 (inactive)
same,remaining activity,[1],112% (inactive)
same,fold change,[2]; [15],1.15 (inactive) and 1.13 (inactive)
same,fold change,[2]; [16],0.815 and 0.616
same,cell count,[2]; [17],2600 and 1620
same,cell count,[2]; [18],2270 and 1440
same,SSMD,[13],1.78
same,cell count,[13],7300
same,plate-normalised HSF1 focus index,[13],1.07 (inactive)
same,outcome,[12],inactive
same,z-score,[3],0.06 (inactive) and 0.18 (inactive)
Oc1ccc(Nc2nc(-c3ccc(Cl)cc3)cs2)cc1,parasite load remaining,[4],34.6% (inactive)
same,viability,[4],65.5%
same,remaining activity,[1],89% (inactive)
same,fold change,[2]; [15],0.947 (inactive) and 0.904 (inactive) and 0.869 (inactive)
same,fold change,[2]; [16],0.378 and 0.549 and 1.23
same,cell count,[2]; [17],4850 and 4920 and 2840
same,cell count,[2]; [18],5120 and 5440 and 3260
same,SSMD,[13],1.25
same,cell count,[13],6680
same,plate-normalised HSF1 focus index,[13],1.08 (inactive)
same,z-score,[6]; [19],-0.306
same,z-score,[6]; [20],2.78
same,z-score,[3],-0.695 (inactive)
C[C@@H](N)C1CCC(C(=O)Nc2ccncc2)CC1 (stereo not given in full),parasite load remaining,[4],75.2% (inactive)
same,viability,[4],142%
same,remaining activity,[1],114% (inactive)
same,outcome,[5],inactive
same,fold change,[2]; [15],0.864 (inactive) and 0.892 (inactive)
same,fold change,[2]; [16],0.978 and 1.24
same,cell count,[2]; [17],4720 and 9420
same,cell count,[2]; [18],5470 and 10600
same,SSMD,[13],3.4
same,cell count,[13],7180
same,plate-normalised HSF1 focus index,[13],1.19 (inactive)
same,viability,"[14]; at 0.000305 µM, OCI-C5x cells, with rucaparib 10 µM, 100% = cells with rucaparib alone",112% (inactive)
same,viability,"[14]; at 0.000305 µM, OCI-C5x cells, without rucaparib",113% (inactive)
same,viability,"[14]; at 0.000305 µM, OCI-P5x cells, with rucaparib 20 µM, 100% = cells with rucaparib alone",93.5% (active)
same,viability,"[14]; at 0.000305 µM, OCI-P5x cells, without rucaparib",93.7% (active)
same,viability,"[14]; at 0.00122 µM, OCI-C5x cells, with rucaparib 10 µM, 100% = cells with rucaparib alone",112% (inactive)
same,viability,"[14]; at 0.00122 µM, OCI-C5x cells, without rucaparib",109% (inactive)
same,viability,"[14]; at 0.00122 µM, OCI-P5x cells, with rucaparib 20 µM, 100% = cells with rucaparib alone",96.3% (active)
same,viability,"[14]; at 0.00122 µM, OCI-P5x cells, without rucaparib",92.8% (active)
same,viability,"[14]; at 0.00488 µM, OCI-C5x cells, with rucaparib 10 µM, 100% = cells with rucaparib alone",115% (inactive)
same,viability,"[14]; at 0.00488 µM, OCI-C5x cells, without rucaparib",112% (inactive)
same,viability,"[14]; at 0.00488 µM, OCI-P5x cells, with rucaparib 20 µM, 100% = cells with rucaparib alone",99.1% (active)
same,viability,"[14]; at 0.00488 µM, OCI-P5x cells, without rucaparib",96.4% (active)
same,viability,"[14]; at 0.0195 µM, OCI-C5x cells, with rucaparib 10 µM, 100% = cells with rucaparib alone",106% (inactive)
same,viability,"[14]; at 0.0195 µM, OCI-C5x cells, without rucaparib",112% (inactive)
same,viability,"[14]; at 0.0195 µM, OCI-P5x cells, with rucaparib 20 µM, 100% = cells with rucaparib alone",89.2% (active)
same,viability,"[14]; at 0.0195 µM, OCI-P5x cells, without rucaparib",102% (inactive)
same,viability,"[14]; at 0.0781 µM, OCI-C5x cells, with rucaparib 10 µM, 100% = cells with rucaparib alone",113% (inactive)
same,viability,"[14]; at 0.0781 µM, OCI-C5x cells, without rucaparib",107% (inactive)
same,viability,"[14]; at 0.0781 µM, OCI-P5x cells, with rucaparib 20 µM, 100% = cells with rucaparib alone",96.5% (active)
same,viability,"[14]; at 0.0781 µM, OCI-P5x cells, without rucaparib",102% (inactive)
same,viability,"[14]; at 0.313 µM, OCI-C5x cells, with rucaparib 10 µM, 100% = cells with rucaparib alone",106% (inactive)
same,viability,"[14]; at 0.313 µM, OCI-C5x cells, without rucaparib",120% (inactive)
same,viability,"[14]; at 0.313 µM, OCI-P5x cells, with rucaparib 20 µM, 100% = cells with rucaparib alone",99.7% (active)
same,viability,"[14]; at 0.313 µM, OCI-P5x cells, without rucaparib",97.9% (active)
same,viability,"[14]; at 1.25 µM, OCI-C5x cells, with rucaparib 10 µM, 100% = cells with rucaparib alone",117% (inactive)
same,viability,"[14]; at 1.25 µM, OCI-C5x cells, without rucaparib",113% (inactive)
same,viability,"[14]; at 1.25 µM, OCI-P5x cells, with rucaparib 20 µM, 100% = cells with rucaparib alone",106% (inactive)
same,viability,"[14]; at 1.25 µM, OCI-P5x cells, without rucaparib",102% (inactive)
same,viability,"[14]; at 5 µM, OCI-C5x cells, with rucaparib 10 µM, 100% = cells with rucaparib alone",110% (inactive)
same,viability,"[14]; at 5 µM, OCI-C5x cells, without rucaparib",107% (inactive)
same,viability,"[14]; at 5 µM, OCI-P5x cells, with rucaparib 20 µM, 100% = cells with rucaparib alone",94.4% (active)
same,viability,"[14]; at 5 µM, OCI-P5x cells, without rucaparib",99.6% (active)
same,z-score,[3],-0.445 (inactive)
Nc1ncnc2c1ncn2[C@@H]1O[C@H](CO)C[C@H]1O,remaining activity,[1],110% (inactive)
same,outcome,[5],inactive
same,fold change,[2]; [15],0.951 (inactive)
same,fold change,[2]; [16],1.64
same,cell count,[2]; [17],9150
same,cell count,[2]; [18],9630
same,z-score,[3],-0.55 (inactive)
